Our source for the AC50 and outcome values is PubChem BioAssay (EPA / NIEHS).

Read-out in experiment [1]: Interleukin-8 (IL8), CXCL8 (gene 3576)
Kind of experiment: BSK_IMphg_IL8: BioMAP Diversity Plus: IMphg Assay for Interleukin-8 (IL8) Biomarker Activity (AID 2284277). To be noted: primary human endothelial cells with macrophages. Summed up:
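Co-culture of human venular endothelial cells and macrophages exposed to chemicals for 24 h; IL-8 quantified by ELISA and compared against the DMSO baseline, with SRB total-protein staining in parallel cultures for cytotoxicity.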

Read-out in experiment [2]: Intercellular Adhesion Molecule 1 (ICAM1), ICAM1 (gene 3383)
Kind of experiment: BSK_BE3C_ICAM1: BioMAP Diversity Plus: BE3C Assay for Intercellular Adhesion Molecule 1 (ICAM1) Biomarker Activity (AID 2284278).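 For outcome: cell-surface ICAM-1 protein level quantified by ELISA.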 The following applies: primary human bronchial epithelial cells. The procedure, abridged: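 Primary human bronchial epithelial cells were exposed to compound for 24 h, after which cell-surface ICAM-1 was quantified by ELISA. Activity was fitted in the gain-of-signal direction against DMSO as negative control and baseline.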

Read-out in experiment [3]: Interferon-inducible T-cell alpha chemoattractant (ITAC), CXCL11 (gene 6373)
Kind of experiment: BSK_BE3C_ITAC: BioMAP Diversity Plus: BE3C Assay for Interferon-inducible T-cell alpha chemoattractant (ITAC) Biomarker Activity (AID 2284279). To be noted: primary human bronchial epithelial cells. Here is the method: (§1) BSK_BE3C is a cell-based, multiplexed-readout assay that uses bronchial epithelial cell, a human lung primary cell, with measurements taken at 24 hours after chemical dosing in a 96-well plate.BSK_BE3C_ITAC is an assay component measured in the BSK_BE3C assay. It measures I-TAC antibody related to regulation of gene expression using ELISA technology.Data from the assay component BSK_BE3C_ITAC was analyzed at the endpoint, BSK_BE3C_ITAC, in the positive analysis fitting direction relative to DMSO as the negative control and baseline of activity. Using a type of binding reporter, gain or loss-of-signal activity can be used to understand protein changes. […]
(§2) The levels of cell surface (or secreted, indicated by the prefix "s") biomarker endpoints were measured by ELISA. Overt cytotoxicity to cells in confluent adherent cultures (all systems other than the BT system) was assessed by measuring total protein levels using sulforhodamine B (SRB) staining in parallel cultures at the time of biomarker measurements, indicated as SRB endpoints. For proliferation assays for adherent cell types, individual cell types are cultured at sub-confluence and relative cell numbers quantified by SRB staining at time points optimized for each system (48 h: 3C and CASM3C systems; 72 h: BT and HDF3CGF systems; 96 h: SAg system). […] Plates were read after 6 h.

Read-out in experiment [4]: Interleukin-8 (IL8), CXCL8 (gene 3576)
Kind of experiment: BSK_BE3C_IL8: BioMAP Diversity Plus: BE3C Assay for Interleukin-8 (IL8) Biomarker Activity (AID 2284280). To be noted: primary human bronchial epithelial cells. The procedure:
as §1, with “plate.BSK_BE3C_IL8” for “plate.BSK_BE3C_ITAC”, “IL-8” for “I-TAC”, “BSK_BE3C_IL8” for “BSK_BE3C_ITAC”, “BSK_BE3C_IL8,” for “BSK_BE3C_ITAC,”
as §2

Read-out in experiment [5]: Epidermal growth factor receptor (EGFR), EGFR (gene 1956)
As to the kind of experiment: BSK_BE3C_EGFR: BioMAP Diversity Plus: BE3C Assay for Epidermal growth factor receptor (EGFR) Biomarker Activity (AID 2284281). The following applies: primary human bronchial epithelial cells. Summed up: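 Compound is added to human bronchial epithelial cells, cells incubate 24 h, then EGFR is detected by ELISA. Values reflect positive-direction fitting relative to DMSO.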

Read-out in experiment [6]: KRT18 (gene 3875)
As to the kind of experiment: BSK_BE3C_Keratin818: BioMAP Diversity Plus: BE3C Assay for Keratin 818 Biomarker Activity (AID 2284282). To be noted: primary human bronchial epithelial cells. Summed up:
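Human primary bronchial epithelial cells in the BE3C system were exposed to test chemical for 24 h, then Keratin 8/18 was quantified by ELISA. Activity was fitted in the positive direction against DMSO as negative control and baseline.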

Read-out in experiment [7]: Matrix Metallopeptidase 9 (MMP9), MMP9 (gene 4318)
As to the kind of experiment: BSK_BE3C_MMP9: BioMAP Diversity Plus: BE3C Assay for Matrix Metallopeptidase 9 (MMP9) Biomarker Activity (AID 2284283). The following applies: primary human bronchial epithelial cells. The procedure, abridged:
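MMP9 is measured by ELISA after a 24 h compound exposure of primary human bronchial epithelial cultures. Parallel SRB staining gives overt cytotoxicity. Values fitted in the positive direction against DMSO.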

Read-out in experiment [8]: Plasminogen activator inhibitor-1 (PAI1), SERPINE1 (gene 5054)
As to the kind of experiment: BSK_CASM3C_PAI1: BioMAP Diversity Plus: CASM3C Assay for Plasminogen activator inhibitor-1 (PAI1) Biomarker Activity (AID 2284284).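 Note: PAI-1 protein level measured by ELISA 24 h after dosing.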 The following applies: primary human coronary artery smooth muscle cells.

Read-out in experiment [9]: Monocyte Chemoattractant Protein-1 (MCP1), CCL2 (gene 6347)
As to the kind of experiment: BSK_hDFCGF_MCP1: BioMAP Diversity Plus: hDFCGF Assay for Monocyte Chemoattractant Protein-1 (MCP1) Biomarker Activity (AID 2284285). The following applies: primary human foreskin fibroblasts. The procedure, abridged:
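Human foreskin fibroblasts (hDFCGF system) were exposed to compound and secreted MCP-1 was measured by ELISA after 24 hours. Activity was fitted relative to DMSO. Cytotoxicity was checked by SRB total-protein staining in parallel cultures.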

Read-out in experiment [10]: Vascular cell adhesion molecule 1 (VCAM1), VCAM1 (gene 7412)
Kind of experiment: BSK_IMphg_VCAM1: BioMAP Diversity Plus: IMphg Assay for Vascular cell adhesion molecule 1 (VCAM1) Biomarker Activity (AID 2284286). The following applies: primary human endothelial cells with macrophages. Summed up: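 Human venular endothelial cells co-cultured with macrophages; VCAM-1 quantified by ELISA 24 h after dosing, fitted in the positive direction against DMSO. Cytotoxicity was checked in parallel cultures by SRB total-protein staining (0.1% SRB after 10% TCA fixation, 560 nm).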

“And” between values parts separate entries of the source, which are not always exact repeats. Equal entries are not always repeated. The source holds several records for some structures; these can differ, active in one and inactive in another. The source made the active and inactive calls. Rule for the calls: active = hit-call score of the fitted dose curve at least 0.9, where 1 is the maximum; inactive = score below 0.9.

By AC50 is commonly meant the midpoint of the concentration-response curve, whichever way the signal moves. As to `CCNS(=O)(=O)C(F)(F)C(F)(F)C(F)(F)C(F)(F)C(F)(F)C(F)(F)C(F)(F)C(F)(F)F`, the AC50 was 21.3 µM (active) and 27.2 µM (active) in experiment [1]; 40.3 µM (active) in [2]; 40 µM (active) and 35.2 µM (active) in experiment [3]; 16.4 µM (active) and 22.6 µM (active) in experiment [4]; 38.2 µM (active) and 23.3 µM (active) in [5]; 21.5 µM (active) and 21.8 µM (active) in experiment [6]. Moreover, the AC50 in experiment [7] was 30 µM (active) and 18.5 µM (active); in experiment [9], 49.3 µM (active) and 46.9 µM (active); in [10] it was 48 µM (active) and 49.6 µM (active). Besides, the result in experiment [2] and in experiment [8] was inactive.
